Data taken from the supplement of paper PMC11417369.
The full ranking holds about 25,000 sequences; the median of “ln(normalized median fluorescence intensity)” is about 7.1, and the highest 2% start at about 10. This is one part of a sample in which the highest values are shown more often than they occur.

What follows are sequences tested on PfSIP2 AP2 domain 1 (GST-tagged) (assay: gcPBM binding intensity (ln(normalized median fluorescence intensity)); higher = stronger DNA binding).
Outline: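 Using an Agilent 4 × 180k array, primer-extended double-stranded 36-bp intergenic genomic probes and negative controls were exposed for 1 h to GST-fused P. falciparum DNA-binding domains expressed in E. coli. Binding was carried out in 1× PBS with 1% milk, 0.2 mg/ml BSA, 0.5% salmon testes DNA and 0.03% Triton X-100, and protein was detected with Alexa488 anti-GST antibody and a 488 nm scan. Binding intensity is the highest Masliner-normalised natural-log median intensity across replicate spots of either probe orientation.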

Row | Sequence | gcPBM binding intensity (ln)
1 | CATATATATTTGTTCACACACACACTAGAAAAAAAA [CACACA_site5380] | 7.29
2 | TTTTTCATATGACACACACACAAAAATAATGTGGAA [CACACA_site7692] | 6.99
3 | CATTTGCACACGCACACACACATAAAAAGAAAAATA [CACACA_site6297] | 7.71
4 | AAAAAAAGAAAAATTGCACACACTTATAAAAATATA [CACACA_site4014] | 6.99
5 | TTTTTTAAAATATATATAATGAATTTTTTTTTTTTT [CACACA_negctrl_site1577] | 7.05
6 | TTATATAATTTAATAGTGCAATTATATTAATTTTTC | 7.73
7 | TACTATATCGATACCAGTACAGATTTATAAATAATA [XGTACX_site7491] | 6.94
8 | ATCATAAATTATTATACACACAATACGTGACCTATT [CACACA_site1906] | 7.06
9 | ATACATCGTATATAAGTGCATATTAAGGTCTTAAGA [GTGCAC_site9560] | 8.11
10 | AAAAAAAAAAAAAACACACACATGCACCTCATATTA [CACACA_site556] | 11.4
11 | ATAATTTCATAATACGTGCACATAATATATAAAAAA | 10.5
12 | TATTAGTCGAATGATGTACACACATACAAAACATTT [CACACA_site9331] | 6.96
13 | GTTAGGATAGATTAGACATGCACATAAATGCACTTC [TGCATGCA_site561] | 11
14 | AGGATTATATATTAATGTACCCGCGTTAATTTTTTT [XGTACX_site2878] | 6.82
15 | ATAATAAAAAAAATTAGTACATATATAAATATAAAT [XGTACX_site1937] | 6.85
16 | TTAGCAGGACGTTTGGTGCACGTACTGTTTTTCTTT [GTGCAC_site9856] | 10.3
17 | CAGTTGTTAATTTGTGTGCACCAAATATTATACATA | 11.2
18 | TATGTTTACATATACGTGCACATGAATGTATACATT [GTGCAC_site9894] | 9.69
19 | TATATTAACAAAATGGTGCAATAATTTCTATATTGT [GTGCAC_site9430] | 9.87
20 | ACATATATATATATTACACACACACTAATAAAATAA [CACACA_site7920] | 7.24

Row | Sequence | gcPBM binding intensity (ln)
21 | GTTTAACTGTTTTATACACACAATGTATACAATAAA [CACACA_site2959] | 7.02
22 | TATGAAGTACACAATACACACTAATTATATATAAAT [CACACA_site5444] | 6.91
23 | AAAAAAAAAACAAATACACACGCACCCAAAAAAAAA [CACACA_site8166] | 10.1
24 | ATGTTTTGTAAAATGATTAAATATTAAGATTCAATA [CACACA_negctrl_site1743] | 6.7
25 | TATGGAAGAAAATATACACACAAAAAAAAAAAATGG [CACACA_site4924] | 6.99
26 | AAAAAACACGCGCACACACACACACGCGCCCACATA [CACACA_site7106] | 7.16
27 | GAATAATATGGACATACACACATATACATACCTATA [CACACA_site7075] | 7.25
28 | GAAAATAAAATAAATGCATGTAAATTTAATGTAATG [TGCATGCA_site996] | 6.87
29 | GTTCAATTATTTTTATGTACATATATTTTTTTCTTT [XGTACX_site2505] | 7.46
30 | ATATTTATTTGTTAGTGTACATACATATATATATAT [XGTACX_site1347] | 9.24
31 | TTTTTTTTTGGGTGTACACATGAATATATATTTTTT [CACACA_site5254] | 7.83
32 | ATATGGAATGATCATAGTACATAATTTAAAATTTTA [XGTACX_site3568] | 6.74
33 | ATCTTAACTCTATGCACACATAAAAGTATATAAATA [CACACA_site2256] | 7.7
34 | TACAAATATATATGCACACACATATACATACATATA [CACACA_site2182] | 7.31
35 | TTAAAAGTAAGCAAAGTGCATATAACAAAAGTAAAG | 8.19
36 | TTTTGTCAACATTTTTATATTAGGTCTTGAACGATT [GTGCAC_negctrl_site72] | 6.9
37 | GCAGCAGCATTTTCAGTGCATTATTATATTGTTCAT [GTGCAC_site9926] | 7.98
38 | AACATATTGGATTTAGTGCACATATATATCATAATA | 10.3
39 | TTTGCACCGTTTAAGTGTACAGAATTATGACATATA [XGTACX_site6735] | 11.2
40 | TTTTTTATGCTAACTTCTTTTTCCTTATAAAATTGG [TGCATGCA_negctrl_site598] | 7.06

Row | Sequence | gcPBM binding intensity (ln)
41 | CATATAAATATTTGTGCACACAATTATTAATAATTA [CACACA_site3884] | 9.35
42 | AATGTGCAAACAAACTGTACTTTTTTTTTTTTTTTT [XGTACX_site928] | 7.84
43 | ACAAAAAGTTACATACGTACGTAAAATTGTAATAAA [XGTACX_site2358] | 6.96
44 | ATTTTCATGATAAAGGTGCAATTATTTTTATAAGAA | 10.8
45 | TAAAATTAAATGAAATCATTATTCATTTTTATTTTA [CACACA_negctrl_site1281] | 6.67
46 | CCATGTCACAATTTTTCACACACAAAATTTATATAC [CACACA_site8628] | 7.39
47 | TAAAATATTTCAAAGGTGCAATGATAATTTAAGACG [GTGCAC_site9609] | 10.4
48 | TTTCTTTATTTATAATAATTTTTTATTAAAAATAGA [CACACA_negctrl_site1610] | 6.78
49 | ATAAATTTTTAAAAATATGAATTATGTAATTTGTGA [CACACA_negctrl_site1621] | 6.92
50 | TAGAATGTATGTAGTGCACACCTCTATAATATATTA [CACACA_site1873] | 10.7
51 | AAGTGTATATAAAAATGTACATATTTCGATTTAAAT [XGTACX_site4161] | 7.11
52 | TTTCATAACAAAAAAGTGCAAAATAGCACGAACATT [GTGCAC_site9703] | 8.82
53 | CATTTTCATTTTAAGGTGCATTAATATTTATTTTAA [GTGCAC_site9437] | 10.4
54 | TACAAACAATTAAACAAACACACATATACATGTATA [CACACA_site2061] | 6.92
55 | ATATAAGTACGGCATGCATGCACATTTTTTTATTCC [TGCATGCA_site101] | 7.09
56 | TTATACAGATATTTAACACACATTTTATAAAGTGCC [CACACA_site4851] | 6.87
57 | TGATTCTTTTGTATCACACACACTTAGTTTAATTTT [CACACA_site2404] | 6.85
58 | AAACAGAATACATATACACACATACAAAAAAGTGCA [CACACA_site8235] | 7.52
